# The supplement of paper PMC8728848
# This excerpt belongs to a sample that is enriched for the strongest signals.
# B1: Sebin2 (Coprinopsis cinerea), A8PE78 (protein)
# chain: MTTPFYAYCHNVQDDNTWRLGLVFANRSTADEWWRAISEATSSIPITKSITRVTPQYYTHDIRVWNMYNFFVDGNIKSISDKFRGRLFITLEYDRSGRGVSVFPPLHIVDHVSGNWYYIRSKTAPHLFWFYDETRNAIYASKEKRTRFKVSIRNPSPQTPKDAIMINSDDVVIHIKESLYVGVDSYLGHIIPTRAYRTFKFGELEGGAIAGIEVAENAEERCSSTFDGASLYFVGPDSSSPGEPWELV
# Tests used:
# Test in all cases: glycan array binding signal (z-score within array); higher = stronger binding
# Conditions in all cases: glycan notation: IUPAC condensed, linker removed
# [1] = target: Fuc(a1-2)Gal(b1-3)GlcNAc(b1-2)Man(a1-3)[Fuc(a1-2)Gal(b1-3)GlcNAc(b1-2)Man(a1-6)]Man(b1-4)GlcNAc(b1-4)GlcNAc
# Procedure, shortened: (§1)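 The binding signal is a Z-score computed within each array. Data were drawn from 3228 arrays in the Consortium for Functional Glycomics database, restricted to those with a known protein sequence. Scores were averaged over arrays of the same protein sequence at different concentrations or buffers, and over linkers, and negative values can be taken as non-binding.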
# [2] = target: Fuc(a1-2)Gal(b1-3)GlcNAc(b1-3)GalNAc
# Procedure, shortened: as §1
# [3] = target: Fuc(a1-2)Gal(b1-4)GlcNAc(b1-2)[Fuc(a1-2)Gal(b1-4)GlcNAc(b1-4)]Man(a1-3)[Fuc(a1-2)Gal(b1-4)GlcNAc(b1-2)Man(a1-6)]Man(b1-4)GlcNAc(b1-4)GlcNAc
# Procedure, shortened: as §1
# [4] = target: Fuc(a1-2)Gal(b1-4)GlcNAc(b1-3)Gal(b1-4)GlcNAc(b1-3)Gal(b1-4)GlcNAc
# Procedure, shortened: as §1
# [5] = target: Fuc(a1-2)[Gal(a1-3)]Gal(b1-4)GlcNAc(b1-3)[Fuc(a1-2)[Gal(a1-3)]Gal(b1-4)GlcNAc(b1-6)]GalNAc
# Procedure, shortened: as §1
# [6] = target: Fuc(a1-2)[Gal(a1-3)]Gal(b1-4)[Fuc(a1-3)]GlcNAc
# Procedure, shortened: as §1
# [7] = target: Fuc(a1-2)[GalNAc(a1-3)]Gal(b1-4)GlcNAc(b1-2)Man(a1-3)[Fuc(a1-2)[GalNAc(a1-3)]Gal(b1-4)GlcNAc(b1-2)Man(a1-6)]Man(b1-4)GlcNAc(b1-4)GlcNAc
# Procedure, shortened: as §1
# [8] = target: Fuc(a1-3)[Gal(b1-4)]Glc6S
# Procedure, shortened: as §1
# [9] = target: Fuc(a1-3)[Gal(b1-4)]GlcNAc(b1-3)GalNAc
# Procedure, shortened: as §1
# [10] = target: Fuc(a1-4)GlcNAc
# Procedure, shortened: as §1
# [11] = target: Gal(a1-3)Gal(b1-3)GlcNAc
# Procedure, shortened: as §1
# [12] = target: Gal(a1-3)Gal(b1-4)[Fuc(a1-3)]GlcNAc
# Procedure, shortened: as §1
# [13] = target: Gal(b1-3)GalNAc(a1-3)[Fuc(a1-2)]Gal(b1-4)GlcNAc
# Procedure, shortened: as §1
# [14] = target: Gal(b1-3)GlcNAc(b1-2)Man(a1-3)[GlcNAc(b1-4)][Gal(b1-3)GlcNAc(b1-2)Man(a1-6)]Man(b1-4)GlcNAc(b1-4)GlcNAc
# Procedure, shortened: as §1
# [15] = target: Gal(b1-3)GlcNAc(b1-2)[Gal(b1-3)GlcNAc(b1-6)]Man(a1-6)[Gal(b1-3)GlcNAc(b1-2)Man(a1-3)]Man(b1-4)GlcNAc(b1-4)GlcNAc
# Procedure, shortened: as §1
# [16] = target: Gal(b1-3)GlcNAc(b1-3)Gal(b1-3)GlcNAc
# Procedure, shortened: as §1
# [17] = target: Gal(b1-3)GlcNAc(b1-3)Gal(b1-4)GlcNAc(b1-3)Gal(b1-4)GlcNAc(b1-2)[Gal(b1-3)GlcNAc(b1-3)Gal(b1-4)GlcNAc(b1-3)Gal(b1-4)GlcNAc(b1-6)]Man(a1-6)[Gal(b1-3)GlcNAc(b1-3)Gal(b1-4)GlcNAc(b1-3)Gal(b1-4)GlcNAc(b1-2)Man(a1-3)]Man(b1-4)GlcNAc(b1-4)[Fuc(a1-6)]GlcNAc
# Procedure, shortened: as §1
# [18] = target: Gal(b1-4)GlcNAc(b1-2)Man(a1-3)[Gal(b1-4)GlcNAc(b1-2)Man(a1-6)]Man(b1-4)GlcNAc(b1-4)GlcNAc
# Procedure, shortened: as §1
# [19] = target: Gal(b1-4)GlcNAc(b1-3)Gal(b1-4)GlcNAc(b1-3)Gal(b1-4)GlcNAc(b1-2)Man(a1-3)[Gal(b1-4)GlcNAc(b1-3)Gal(b1-4)GlcNAc(b1-3)Gal(b1-4)GlcNAc(b1-2)Man(a1-6)]Man(b1-4)GlcNAc(b1-4)GlcNAc
# Procedure, shortened: as §1
# [20] = target: Gal(b1-4)GlcNAc(b1-3)Gal(b1-4)GlcNAc(b1-3)Gal(b1-4)GlcNAc(b1-3)Gal(b1-4)GlcNAc(b1-3)Gal(b1-4)GlcNAc(b1-2)[Gal(b1-4)GlcNAc(b1-3)Gal(b1-4)GlcNAc(b1-3)Gal(b1-4)GlcNAc(b1-3)Gal(b1-4)GlcNAc(b1-3)Gal(b1-4)GlcNAc(b1-6)]Man(a1-6)[Gal(b1-4)GlcNAc(b1-3)Gal(b1-4)GlcNAc(b1-3)Gal(b1-4)GlcNAc(b1-3)Gal(b1-4)GlcNAc(b1-3)Gal(b1-4)GlcNAc(b1-2)Man(a1-3)]Man(b1-4)GlcNAc(b1-4)[Fuc(a1-6)]GlcNAc
# Procedure, shortened: as §1
# [21] = target: Gal3S(b1-4)Glc6S
# Procedure, shortened: as §1
# [22] = target: Gal6S(b1-4)Glc
# Procedure, shortened: as §1
# [23] = target: Gal6S(b1-4)GlcNAc
# Procedure, shortened: as §1
# [24] = target: GalNAc(b1-3)Gal(a1-4)Gal(b1-4)GlcNAc
# Procedure, shortened: as §1
# [25] = target: GalNAc(b1-3)GalNAc
# Procedure, shortened: as §1
# [26] = target: GalNAc(b1-4)GlcNAc(b1-2)Man(a1-3)[GalNAc(b1-4)GlcNAc(b1-2)Man(a1-6)]Man(b1-4)GlcNAc(b1-4)GlcNAc
# Procedure, shortened: as §1
# [27] = target: GalNAc3S(b1-4)GlcNAc3S
# Procedure, shortened: as §1
# [28] = target: GlcA(b1-6)Gal
# Procedure, shortened: as §1
# [29] = target: GlcA3S(b1-3)Gal(b1-4)GlcNAc(b1-3)Gal(b1-4)Glc
# Procedure, shortened: as §1
# [30] = target: GlcNAc(b1-2)Man(a1-3)[GlcNAc(b1-2)Man(a1-6)]Man(b1-4)GlcNAc(b1-4)[Fuc(a1-6)]GlcNAc
# Procedure, shortened: as §1
# [31] = target: GlcNAc(b1-2)[GlcNAc(b1-4)]Man(a1-3)[GlcNAc(b1-4)][GlcNAc(b1-2)Man(a1-6)]Man(b1-4)GlcNAc(b1-4)GlcNAc
# Procedure, shortened: as §1
# [32] = target: GlcNAc(b1-3)Gal(b1-4)Glc
# Procedure, shortened: as §1
# [33] = target: GlcNAc(b1-3)Gal(b1-4)GlcNAc(b1-6)[Gal(b1-3)]GalNAc
# Procedure, shortened: as §1
# [34] = target: GlcNAc(b1-4)GlcNAc(b1-4)GlcNAc(b1-4)GlcNAc(b1-4)GlcNAc(b1-4)GlcNAc
# Procedure, shortened: as §1
# [35] = target: Man(b1-4)GlcNAc
# Procedure, shortened: as §1
# [36] = target: Neu5Ac(a2-3)Gal(b1-3)GalNAc
# Procedure, shortened: as §1
# [37] = target: Neu5Ac(a2-3)Gal(b1-4)Glc
# Procedure, shortened: as §1
# [38] = target: Neu5Ac(a2-3)Gal(b1-4)GlcNAc(b1-3)Gal(b1-3)GlcNAc
# Procedure, shortened: as §1
# [39] = target: Neu5Ac(a2-3)Gal(b1-4)[Fuc(a1-3)]GlcNAc
# Procedure, shortened: as §1
# [40] = target: Neu5Ac(a2-6)Gal(b1-4)GlcNAc(b1-3)Gal(b1-4)GlcNAc(b1-2)Man(a1-3)[Neu5Ac(a2-6)Gal(b1-4)GlcNAc(b1-3)Gal(b1-4)GlcNAc(b1-2)Man(a1-6)]GalNAc
# Procedure, shortened: as §1
# [41] = target: Neu5Ac(a2-8)Neu5Ac(a2-8)Neu5Ac
# Procedure, shortened: as §1
# [42] = target: Neu5Ac(a2-8)Neu5Gc(a2-3)Gal(b1-4)GlcNAc
# Procedure, shortened: as §1
# [43] = target: Neu5Gc(a2-6)GalNAc
# Procedure, shortened: as §1
binder,measurement,setting,value
B1,glycan array binding signal (z-score),[1],0.911
same,glycan array binding signal (z-score),[2],-0.146
same,glycan array binding signal (z-score),[3],0.019
same,glycan array binding signal (z-score),[4],-0.116
same,glycan array binding signal (z-score),[5],4.59
same,glycan array binding signal (z-score),[6],-0.033
same,glycan array binding signal (z-score),[7],0.273
same,glycan array binding signal (z-score),[8],1.49
same,glycan array binding signal (z-score),[9],0.281
same,glycan array binding signal (z-score),[10],4.58
same,glycan array binding signal (z-score),[11],1.62
same,glycan array binding signal (z-score),[12],-0.524
same,glycan array binding signal (z-score),[13],-0.521
same,glycan array binding signal (z-score),[14],-0.222
same,glycan array binding signal (z-score),[15],1.02
same,glycan array binding signal (z-score),[16],-0.397
same,glycan array binding signal (z-score),[17],0.29
same,glycan array binding signal (z-score),[18],0.112
same,glycan array binding signal (z-score),[19],-0.131
same,glycan array binding signal (z-score),[20],0.421
same,glycan array binding signal (z-score),[21],0.515
same,glycan array binding signal (z-score),[22],-0.355
same,glycan array binding signal (z-score),[23],-0.138
same,glycan array binding signal (z-score),[24],-0.059
same,glycan array binding signal (z-score),[25],-0.129
same,glycan array binding signal (z-score),[26],-0.25
same,glycan array binding signal (z-score),[27],0.462
same,glycan array binding signal (z-score),[28],1.12
same,glycan array binding signal (z-score),[29],1.64
same,glycan array binding signal (z-score),[30],-0.213
same,glycan array binding signal (z-score),[31],2.76
same,glycan array binding signal (z-score),[32],-0.04
same,glycan array binding signal (z-score),[33],-0.253
same,glycan array binding signal (z-score),[34],-0.328
same,glycan array binding signal (z-score),[35],-0.209
same,glycan array binding signal (z-score),[36],6.35
same,glycan array binding signal (z-score),[37],8.35
same,glycan array binding signal (z-score),[38],0.2
same,glycan array binding signal (z-score),[39],-0.437
same,glycan array binding signal (z-score),[40],-0.35
same,glycan array binding signal (z-score),[41],0.72
same,glycan array binding signal (z-score),[42],-0.304
same,glycan array binding signal (z-score),[43],-0.242
